Experimental data from the supplement of paper PMC11732987, “Enantioselective OTUD7B fragment discovery through chemoproteomics screening and high-throughput optimisation” (Communications Chemistry, 2025).

Key:
Assay in all cases: log2 ratio of Biotin-Ahx-Ub-VS probe labelling (fragment/DMSO); higher = less target engagement (more negative = stronger competition), active = hit call of the paper (q ≤ 0.05, log2 ratio ≤ -1)
Details in all cases: compound concentration: 200 uM; treatment time: 3 h
USP34 = USP34 (UniProt Q70CQ2)
Chain of USP34 (Q70CQ2 whole entry, the tested form may be a part): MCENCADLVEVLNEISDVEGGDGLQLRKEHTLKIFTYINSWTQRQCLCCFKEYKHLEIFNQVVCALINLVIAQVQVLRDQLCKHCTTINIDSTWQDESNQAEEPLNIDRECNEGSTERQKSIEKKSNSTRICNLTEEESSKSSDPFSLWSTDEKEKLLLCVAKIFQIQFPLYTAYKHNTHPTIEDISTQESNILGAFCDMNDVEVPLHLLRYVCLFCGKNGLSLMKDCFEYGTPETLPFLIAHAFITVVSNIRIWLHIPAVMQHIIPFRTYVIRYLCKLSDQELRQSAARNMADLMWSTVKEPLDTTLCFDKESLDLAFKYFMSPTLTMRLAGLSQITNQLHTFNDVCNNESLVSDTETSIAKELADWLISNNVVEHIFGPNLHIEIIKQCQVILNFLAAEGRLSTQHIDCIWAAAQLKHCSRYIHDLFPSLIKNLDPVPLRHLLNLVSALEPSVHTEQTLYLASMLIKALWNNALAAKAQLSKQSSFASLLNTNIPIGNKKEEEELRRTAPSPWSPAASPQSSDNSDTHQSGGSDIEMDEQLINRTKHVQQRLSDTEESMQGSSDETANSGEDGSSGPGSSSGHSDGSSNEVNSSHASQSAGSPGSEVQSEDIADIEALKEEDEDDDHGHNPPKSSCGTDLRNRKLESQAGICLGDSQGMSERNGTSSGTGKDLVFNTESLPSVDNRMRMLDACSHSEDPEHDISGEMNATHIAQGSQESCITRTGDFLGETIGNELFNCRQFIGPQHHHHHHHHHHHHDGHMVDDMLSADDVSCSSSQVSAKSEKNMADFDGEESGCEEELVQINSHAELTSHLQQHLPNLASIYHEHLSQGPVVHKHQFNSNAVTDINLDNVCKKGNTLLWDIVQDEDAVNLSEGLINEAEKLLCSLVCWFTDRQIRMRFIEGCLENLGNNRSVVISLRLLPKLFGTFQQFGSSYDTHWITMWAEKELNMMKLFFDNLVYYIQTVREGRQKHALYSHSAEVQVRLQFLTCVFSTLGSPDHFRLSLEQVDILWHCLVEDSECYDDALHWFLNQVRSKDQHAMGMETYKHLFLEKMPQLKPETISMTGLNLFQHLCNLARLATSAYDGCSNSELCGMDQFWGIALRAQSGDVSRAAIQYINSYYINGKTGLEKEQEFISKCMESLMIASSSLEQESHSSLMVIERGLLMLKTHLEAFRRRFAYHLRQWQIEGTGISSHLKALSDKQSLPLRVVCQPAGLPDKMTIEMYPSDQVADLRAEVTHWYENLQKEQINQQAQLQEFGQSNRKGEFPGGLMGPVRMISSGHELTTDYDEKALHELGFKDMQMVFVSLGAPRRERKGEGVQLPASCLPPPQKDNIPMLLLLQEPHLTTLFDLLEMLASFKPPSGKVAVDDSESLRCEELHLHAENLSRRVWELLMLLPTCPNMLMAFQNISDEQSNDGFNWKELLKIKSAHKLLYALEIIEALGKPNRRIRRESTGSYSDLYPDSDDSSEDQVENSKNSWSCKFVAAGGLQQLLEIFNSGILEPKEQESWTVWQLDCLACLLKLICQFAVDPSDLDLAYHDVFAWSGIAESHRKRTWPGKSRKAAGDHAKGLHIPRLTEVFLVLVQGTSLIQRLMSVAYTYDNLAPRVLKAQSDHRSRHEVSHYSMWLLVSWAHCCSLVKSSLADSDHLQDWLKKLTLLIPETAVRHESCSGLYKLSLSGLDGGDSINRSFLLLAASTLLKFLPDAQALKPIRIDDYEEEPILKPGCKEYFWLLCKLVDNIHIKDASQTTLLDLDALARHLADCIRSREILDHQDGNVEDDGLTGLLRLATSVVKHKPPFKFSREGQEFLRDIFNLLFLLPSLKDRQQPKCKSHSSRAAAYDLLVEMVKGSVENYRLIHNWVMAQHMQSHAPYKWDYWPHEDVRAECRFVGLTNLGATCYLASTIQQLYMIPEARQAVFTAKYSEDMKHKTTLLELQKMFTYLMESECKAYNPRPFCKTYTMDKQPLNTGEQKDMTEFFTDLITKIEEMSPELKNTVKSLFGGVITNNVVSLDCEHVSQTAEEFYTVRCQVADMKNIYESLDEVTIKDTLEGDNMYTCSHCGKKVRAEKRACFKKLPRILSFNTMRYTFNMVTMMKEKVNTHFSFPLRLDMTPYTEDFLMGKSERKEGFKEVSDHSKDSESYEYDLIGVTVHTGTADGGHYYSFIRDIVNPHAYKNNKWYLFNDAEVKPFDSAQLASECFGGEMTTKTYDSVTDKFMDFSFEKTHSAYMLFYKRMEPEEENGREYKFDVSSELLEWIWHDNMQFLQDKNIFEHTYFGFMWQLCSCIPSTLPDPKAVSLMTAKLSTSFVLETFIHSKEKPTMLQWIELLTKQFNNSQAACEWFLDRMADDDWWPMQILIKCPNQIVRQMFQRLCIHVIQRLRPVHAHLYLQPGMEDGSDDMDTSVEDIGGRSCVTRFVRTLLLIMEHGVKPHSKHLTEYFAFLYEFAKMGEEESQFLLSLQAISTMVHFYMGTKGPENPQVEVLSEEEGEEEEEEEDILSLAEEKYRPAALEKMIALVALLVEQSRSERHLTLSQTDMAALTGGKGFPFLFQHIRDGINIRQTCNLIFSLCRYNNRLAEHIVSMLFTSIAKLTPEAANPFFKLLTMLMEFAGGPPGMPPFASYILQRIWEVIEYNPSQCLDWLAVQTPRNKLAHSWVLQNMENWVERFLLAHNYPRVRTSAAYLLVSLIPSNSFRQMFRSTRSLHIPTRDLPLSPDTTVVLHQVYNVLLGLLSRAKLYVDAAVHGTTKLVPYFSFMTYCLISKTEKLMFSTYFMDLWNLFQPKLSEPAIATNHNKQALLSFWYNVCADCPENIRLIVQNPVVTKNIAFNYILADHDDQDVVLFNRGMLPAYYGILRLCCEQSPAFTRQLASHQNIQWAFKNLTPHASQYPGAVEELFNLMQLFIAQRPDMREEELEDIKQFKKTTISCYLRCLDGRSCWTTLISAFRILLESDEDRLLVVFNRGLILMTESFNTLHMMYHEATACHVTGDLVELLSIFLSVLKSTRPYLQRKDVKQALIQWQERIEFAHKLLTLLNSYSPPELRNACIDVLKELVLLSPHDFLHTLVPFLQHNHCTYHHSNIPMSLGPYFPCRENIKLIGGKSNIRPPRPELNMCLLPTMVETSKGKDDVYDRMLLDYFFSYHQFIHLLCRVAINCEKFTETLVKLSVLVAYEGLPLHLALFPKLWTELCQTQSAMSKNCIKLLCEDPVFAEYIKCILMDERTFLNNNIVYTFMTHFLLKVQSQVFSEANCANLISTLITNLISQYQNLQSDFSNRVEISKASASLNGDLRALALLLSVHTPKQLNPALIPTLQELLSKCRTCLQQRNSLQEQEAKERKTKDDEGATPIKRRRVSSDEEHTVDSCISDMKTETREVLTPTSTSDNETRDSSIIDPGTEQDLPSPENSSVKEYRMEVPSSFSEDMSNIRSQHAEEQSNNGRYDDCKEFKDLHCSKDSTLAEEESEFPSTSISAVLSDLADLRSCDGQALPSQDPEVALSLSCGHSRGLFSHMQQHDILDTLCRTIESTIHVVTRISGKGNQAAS
In short: (§1)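 Triplicate samples of HEK293T lysate, 495 µg each, received fragment at 200 µM or vehicle for 3 h, followed by Biotin-Ahx-Ub-VS (0.5 µM final) for 1 h. After NeutrAvidin enrichment of labelled DUBs and LysC/trypsin digestion, peptides were run by diaPASEF LC-MS/MS. The values are average log2 fragment/vehicle ratios from global-median-normalised Spectronaut label-free quantities, tested by unpaired t-test on proteins having ≥2 unique peptides.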

USP36 = target: T1, USP36 (UniProt Q9P275)
T1 sequence (whole entry): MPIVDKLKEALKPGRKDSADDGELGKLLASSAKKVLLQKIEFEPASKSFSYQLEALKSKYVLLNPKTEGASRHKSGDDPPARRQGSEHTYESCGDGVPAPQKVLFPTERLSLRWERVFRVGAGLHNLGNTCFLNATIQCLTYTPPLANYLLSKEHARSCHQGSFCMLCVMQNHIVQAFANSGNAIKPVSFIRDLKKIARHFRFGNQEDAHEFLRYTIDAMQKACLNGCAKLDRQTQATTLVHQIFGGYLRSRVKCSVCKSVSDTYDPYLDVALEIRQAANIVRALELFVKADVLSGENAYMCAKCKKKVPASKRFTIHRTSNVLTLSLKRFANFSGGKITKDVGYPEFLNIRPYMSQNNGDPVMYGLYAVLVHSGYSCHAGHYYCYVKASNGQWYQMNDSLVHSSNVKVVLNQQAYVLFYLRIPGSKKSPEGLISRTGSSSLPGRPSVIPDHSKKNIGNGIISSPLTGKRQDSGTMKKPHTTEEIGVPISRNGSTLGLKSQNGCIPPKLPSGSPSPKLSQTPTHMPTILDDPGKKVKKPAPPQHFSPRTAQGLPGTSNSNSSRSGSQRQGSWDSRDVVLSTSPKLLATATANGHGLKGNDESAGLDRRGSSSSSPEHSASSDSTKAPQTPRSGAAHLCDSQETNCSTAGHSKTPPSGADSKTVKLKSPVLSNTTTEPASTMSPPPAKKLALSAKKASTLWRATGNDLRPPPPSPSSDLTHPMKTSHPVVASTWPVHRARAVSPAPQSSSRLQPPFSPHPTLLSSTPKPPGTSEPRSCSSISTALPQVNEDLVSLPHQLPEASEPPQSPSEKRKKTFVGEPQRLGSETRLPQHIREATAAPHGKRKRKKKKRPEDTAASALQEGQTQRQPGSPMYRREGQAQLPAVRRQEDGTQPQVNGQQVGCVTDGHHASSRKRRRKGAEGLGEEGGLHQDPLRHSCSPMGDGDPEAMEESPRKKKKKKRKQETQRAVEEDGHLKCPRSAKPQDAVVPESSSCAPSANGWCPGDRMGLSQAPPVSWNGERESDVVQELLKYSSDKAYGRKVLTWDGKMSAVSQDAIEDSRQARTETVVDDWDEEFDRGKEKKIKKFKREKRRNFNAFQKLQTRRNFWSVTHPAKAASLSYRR
In short: as §1

USP38 = target: T2, USP38 (UniProt Q8NB14)
T2 sequence (whole entry): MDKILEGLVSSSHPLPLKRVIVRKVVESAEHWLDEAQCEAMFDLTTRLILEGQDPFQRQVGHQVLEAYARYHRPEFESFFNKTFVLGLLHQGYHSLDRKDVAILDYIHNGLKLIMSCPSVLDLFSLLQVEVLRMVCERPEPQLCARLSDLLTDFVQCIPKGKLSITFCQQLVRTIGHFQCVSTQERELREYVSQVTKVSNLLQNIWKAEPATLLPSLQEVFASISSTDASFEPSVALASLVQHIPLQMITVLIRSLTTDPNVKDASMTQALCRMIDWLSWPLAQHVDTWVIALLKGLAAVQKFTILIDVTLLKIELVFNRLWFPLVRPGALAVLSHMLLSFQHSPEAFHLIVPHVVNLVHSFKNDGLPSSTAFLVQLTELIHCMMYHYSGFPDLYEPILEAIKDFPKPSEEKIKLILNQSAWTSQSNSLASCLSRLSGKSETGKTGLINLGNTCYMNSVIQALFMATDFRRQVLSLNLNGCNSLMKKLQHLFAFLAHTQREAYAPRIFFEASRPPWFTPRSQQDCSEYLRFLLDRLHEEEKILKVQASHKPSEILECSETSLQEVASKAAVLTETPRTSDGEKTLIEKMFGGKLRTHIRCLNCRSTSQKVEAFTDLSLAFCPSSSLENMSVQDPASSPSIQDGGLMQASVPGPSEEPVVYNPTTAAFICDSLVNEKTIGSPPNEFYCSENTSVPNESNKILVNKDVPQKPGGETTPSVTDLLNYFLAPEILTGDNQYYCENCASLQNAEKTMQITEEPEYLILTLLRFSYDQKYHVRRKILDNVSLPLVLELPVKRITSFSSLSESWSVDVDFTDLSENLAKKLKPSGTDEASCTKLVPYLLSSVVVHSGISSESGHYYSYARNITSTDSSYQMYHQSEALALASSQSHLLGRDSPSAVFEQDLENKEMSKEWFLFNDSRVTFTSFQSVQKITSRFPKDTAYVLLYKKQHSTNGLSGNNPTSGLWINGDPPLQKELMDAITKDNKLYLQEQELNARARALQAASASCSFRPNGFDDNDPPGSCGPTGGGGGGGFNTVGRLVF
In short: as §1

USP39 = target: T3, USP39 (UniProt Q53GS9)
T3 sequence (whole entry): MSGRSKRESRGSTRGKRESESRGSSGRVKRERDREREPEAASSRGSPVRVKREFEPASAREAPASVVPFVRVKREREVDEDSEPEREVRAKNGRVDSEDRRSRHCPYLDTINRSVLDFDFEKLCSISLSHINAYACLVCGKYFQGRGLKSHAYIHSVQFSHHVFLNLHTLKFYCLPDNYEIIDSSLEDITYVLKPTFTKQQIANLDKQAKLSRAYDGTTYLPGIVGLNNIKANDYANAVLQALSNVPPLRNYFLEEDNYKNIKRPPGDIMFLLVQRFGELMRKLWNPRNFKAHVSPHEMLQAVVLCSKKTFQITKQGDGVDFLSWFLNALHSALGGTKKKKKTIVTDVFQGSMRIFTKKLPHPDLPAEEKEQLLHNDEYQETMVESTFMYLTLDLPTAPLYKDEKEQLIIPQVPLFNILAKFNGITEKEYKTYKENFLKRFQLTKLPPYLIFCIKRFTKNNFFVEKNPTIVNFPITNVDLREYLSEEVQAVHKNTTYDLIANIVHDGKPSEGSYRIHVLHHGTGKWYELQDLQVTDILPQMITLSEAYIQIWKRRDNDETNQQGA
In short: as §1

USP4 = target: T4, USP4 (UniProt Q13107)
T4 sequence (whole entry): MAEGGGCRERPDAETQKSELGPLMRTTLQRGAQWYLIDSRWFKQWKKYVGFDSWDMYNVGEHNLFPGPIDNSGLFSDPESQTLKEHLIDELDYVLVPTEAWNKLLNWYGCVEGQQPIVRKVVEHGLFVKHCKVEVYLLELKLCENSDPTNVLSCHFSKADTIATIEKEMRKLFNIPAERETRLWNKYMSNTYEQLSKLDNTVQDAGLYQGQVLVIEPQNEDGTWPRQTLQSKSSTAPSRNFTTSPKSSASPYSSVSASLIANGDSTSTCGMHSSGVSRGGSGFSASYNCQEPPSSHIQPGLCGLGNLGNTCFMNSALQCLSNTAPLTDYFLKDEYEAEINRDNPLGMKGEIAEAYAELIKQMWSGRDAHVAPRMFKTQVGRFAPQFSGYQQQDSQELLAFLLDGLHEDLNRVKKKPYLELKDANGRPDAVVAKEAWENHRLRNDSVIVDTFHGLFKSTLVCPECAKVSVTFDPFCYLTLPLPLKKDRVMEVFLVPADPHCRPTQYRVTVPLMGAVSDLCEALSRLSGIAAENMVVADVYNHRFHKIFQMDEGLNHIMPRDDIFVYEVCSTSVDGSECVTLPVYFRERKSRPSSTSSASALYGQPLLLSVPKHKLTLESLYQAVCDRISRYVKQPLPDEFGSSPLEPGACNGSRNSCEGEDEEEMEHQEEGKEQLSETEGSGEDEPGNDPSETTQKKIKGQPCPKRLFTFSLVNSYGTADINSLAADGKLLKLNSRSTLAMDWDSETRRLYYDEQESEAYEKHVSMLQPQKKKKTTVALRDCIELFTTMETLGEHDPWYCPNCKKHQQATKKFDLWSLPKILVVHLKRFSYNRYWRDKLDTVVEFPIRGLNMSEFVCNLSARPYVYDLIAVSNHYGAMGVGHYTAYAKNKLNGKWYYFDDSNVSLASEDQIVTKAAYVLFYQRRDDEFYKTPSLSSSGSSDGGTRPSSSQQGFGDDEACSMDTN
In short: as §1

Measured: log2 ratio of Biotin-Ahx-Ub-VS probe labelling

Cl.O=C(CCl)N1CC(c2ccc(Br)cn2)C1
inactive: USP34 -0.16 | USP36 -0.222 | USP38 -0.0763 | USP39 -0.11 | USP4 -0.285
